Source: PubChem BioAssay (NCATS)
Inconclusive results are not listed. The source made the active and inactive calls. Unless noted, calls come from the whole dose curve; as a rule, active = well fitted curve in the direction sought with a large enough effect; inconclusive = small, poorly fitted or top-dose-only effect, or another doubt; inactive = no such curve, though single readings can be large; an effect the other way counts as inactive or inconclusive.

Experiments:
[1] = biological target: Glutathione peroxidase 1 (Homo sapiens) (UniProt P07203); assay: Primary qHTS Assay for Inhibitors of Recombinant Selenoprotein Glutathione Peroxidase 1 (GPX1) (AID 1845191); details: recombinant GPX1, GR-coupled NADPH fluorescence, 15 min; series mostly up to 48.8 µM; note: nearly all actives have a fitted effect of over 65% in size; for activity, negative = inhibition: % is set by controls: 0 for no effect and ±100 for the full control effect
Chain of Glutathione peroxidase 1 (Homo sapiens) (P07203 whole entry, looked up): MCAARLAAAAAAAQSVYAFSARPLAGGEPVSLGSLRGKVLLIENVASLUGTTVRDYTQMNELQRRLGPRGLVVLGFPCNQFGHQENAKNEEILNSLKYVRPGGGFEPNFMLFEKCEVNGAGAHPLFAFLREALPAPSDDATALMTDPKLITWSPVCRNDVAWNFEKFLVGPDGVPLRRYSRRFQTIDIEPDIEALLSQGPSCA
Summary of the method: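 GPX1 10 nM, GR 100 nM, GSH 1 mM, NADPH 0.5 mM, CHP 0.5 mM (final). 30-min cpd preincubation, RT. Ex340/Em450 read t=0, t=15 min.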

[2] = biological target: Phospholipid hydroperoxide glutathione peroxidase GPX4 (Homo sapiens) (UniProt P36969); assay: Primary qHTS Assay for Inhibitors of Recombinant Selenoprotein Glutathione Peroxidase 4 (GPX4) (AID 1845192); details: recombinant GPX4, GR-coupled NADPH fluorescence, 15 min; series mostly up to 50 µM; note: nearly all actives have a fitted effect of over 65% in size
Chain of Phospholipid hydroperoxide glutathione peroxidase GPX4 (Homo sapiens) (P36969 whole entry, looked up): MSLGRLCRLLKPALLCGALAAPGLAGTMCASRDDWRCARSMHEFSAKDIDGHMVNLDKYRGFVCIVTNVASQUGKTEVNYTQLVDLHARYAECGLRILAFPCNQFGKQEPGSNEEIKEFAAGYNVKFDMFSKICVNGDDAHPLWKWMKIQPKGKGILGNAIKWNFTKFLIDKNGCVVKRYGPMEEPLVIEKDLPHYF
Summary of the method: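 qHTS, GR-coupled: GPX4 200 nM + cpd 30 min RT → GSH 1 mM, NADPH 0.5 mM, GR 100 nM → CHP 0.5 mM start; fluor 340/450 at t0 and t15 min; no-enzyme wells as control.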

[3] = biological target: Luciferin 4-monooxygenase (Photinus pyralis) (UniProt P08659); assay: Primary firefly luciferase (FLuc) qHTS assay for identification of artifact compounds. (AID 1845220); details: purified firefly luciferase, luminescence, 5 min; series mostly up to 54.1 µM; note: nearly all actives have a fitted effect of over 60% in size; note: potency is the fitted concentration of half-maximal effect
Summary of the method: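 In this counter-screen for luciferase artifacts, test compounds met substrate (10 uM each luciferin and ATP) before 10 nM enzyme started the reaction. Light output was measured 5 min later.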

[4] = Primary redox qHTS assay for identification of artifact compounds. (AID 1845223); details: Amplex Red/HRP redox cycling with DTT, fluorescence; series mostly up to 53.8 µM;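 note: 0% = DMSO and 100% = reference compound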
Summary of the method: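 Redox-cycling detection via DTT (250 uM final) oxidation coupled to Amplex Red (25 uM)/HRP (250 mU/mL) in HBSS. 15 min preincubation plus 30 min after DTT, room temperature. Ex/Em 525/598 nm; 4-parameter Hill fit against DMSO and 10 uM DA3003.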

[5] = Primary fluorescence-based thiol-reactive (MSTI) qHTS assay for identification of artifact compounds. (AID 1845221); details: MSTI thiol-reactivity probe, 1 h; series mostly up to 53.8 µM; note: nearly all actives have a fitted effect of over 65% in size; note: potency is the fitted concentration of half-maximal effect;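 for activity change, negative = thiol reactive: thiol-reactive compounds lower the probe fluorescence signal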
Summary of the method: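 qHTS titration of compound; 4 uM MSTI, PBS pH 7.4, 2% DMSO; 1 h RT, dark; fluorescence 525/598 nm; normalized to Acetyl-MSTI and MSTI; 4-parameter Hill fit.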

[6] = tested on: Nanoluciferase (engineered Oplophorus gracilirostris luciferase); assay: Primary Nanoluciferase (NLuc) qHTS assay for identification of artifact compounds. (AID 1845222); details: NLuc-conditioned medium, Nano-Glo luminescence, 5 min; series mostly up to 54.1 µM;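 note: NLuc secreted into diluted conditioned medium of S16 cells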
Summary of the method: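 Using secreted nanoluciferase in S16 culture medium (0.22 um filtered, 1:55 dilution), compounds were preincubated 15 min at RT. Signal was generated with Nano-Glo reagent (1:100) over 5 min.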

[7] = qHTS drug screen for cell cycle checkpoint inhibitors in PARPi-resistant BRCA-mutant ovarian cancer cell lines. (AID 1963452; calls by dose curve; note: potency is the fitted concentration of half-maximal effect); details: PEO1/OlaR viability, CellTiter-Glo luminescence, 96 h; for Z-AUC: stronger effect = lower value
Summary of the method: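 PEO1, PEO4 and PEO1/OlaR ovarian cancer cells, 600 per well, exposed 96 h at 37C to a dilution series. Viability read by CellTiter-Glo luminescence, normalized to DMSO and empty wells; activity summarized as Z-AUC.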

[8] = measured here: PEO1 parental Z-AUC

COc1cc2c(cc1OC)CC(=O)N(CCCNC[C@H]1Cc3cc(OC)c(OC)cc31)CC2
inactive: Potency [1] | Potency [2] | Potency [3] | Potency [4]

O=C(OC1C=C(CO)C2C(OC3OC(CO)C(O)C(O)C3O)OC=CC12)c1ccc(O)cc1 (stereo not drawn)
inactive: Potency [1] | Potency [2] | Potency [3] | Potency [4]

CC(C)C(CO)Nc1nc(Nc2ccc(C(=O)O)c(Cl)c2)c2ncn(C(C)C)c2n1 (stereo not drawn)
inactive: Potency [1] | Potency [2] | Potency [5]

CC1CCC2(CO)C(C(=O)O)=CCCC2C1(C)CCc1ccoc1 (stereo not drawn)
inactive: Potency [1] | Potency [2] | Potency [5] | Potency [6]

CCOC(=O)CCN(C(=O)c1ccc2c(c1)nc(CNc1ccc(C(=N)N)cc1)n2C)c1ccccn1
inactive: Potency [1] | Potency [2] | Potency [5] | Potency [6] | Potency [4]

C=C1C(O)CC2C(C(=O)O)=COC(O[C@@H]3O[C@H](COC(=O)/C=C/c4ccc(O)cc4)[C@@H](O)[C@H](O)[C@H]3O)C12 (stereo partly drawn)
inactive: Potency [1] | Potency [2] | Potency [3] | Potency [4]

CN(C)c1nc(NC2CCC(NCCc3ccc(Br)cc3OC(F)(F)F)CC2)nc2ccccc12 (stereo not drawn)
inactive: Potency [1] | Potency [2] | Potency [5] | Potency [6] | Potency [4]

C=C1C[C@@]23CCC4[C@@](C)(CCC[C@@]4(C)C(=O)OC)C2CC[C@@H]1C3 (stereo partly drawn)
inactive: Potency [1] | Potency [2] | Potency [3] | Potency [6] | Potency [4]

Cc1ccccc1C#Cc1ccc(CCC(=O)O)cc1
inactive: Potency [1] | Potency [2] | Potency [4]
active: Potency [3] 4.26 µM

Cc1ccc([N+](=O)[O-])cc1S(=O)(=O)N(C)/N=C/c1cnc2ccc(Br)cn12
-2.56: Z-AUC ([7]; measured here: PEO4 Z-AUC)
-2.53: Z-AUC [7, 8]
inactive: Potency [1] | Potency [2] | Potency [3] | Potency [6] | Potency [4] | Z-AUC [7] -2.4

c1ccc(N2CCN(CCc3nn[nH]n3)CC2)cc1
inactive: Potency [1] | Potency [2] | Potency [3] | Potency [6] | Potency [4]

COc1c2cc(c(O)c1OC)-c1cc(ccc1O)CCC(O)CCCC2 (stereo not drawn)
inactive: Potency [1] | Potency [2] | Potency [5] | Potency [6] | Potency [4]

CC(C)=CCC/C(C)=C/Cc1ccc(O)c(C2OC(=O)c3cc(C(=O)O)cc(O)c32)c1O (stereo not drawn)
inactive: Potency [1] | Potency [2] | Potency [6]

COc1cc2c(cc1OC)[C@@H]1[C@H](O)[C@@H](OC)C=C3CCN(C2)[C@H]31
inactive: Potency [1] | Potency [2] | Potency [6] | Potency [4]

COC(=O)CC1CC(c2ccc(O)cc2)=NO1 (stereo not drawn)
inactive: Potency [1] | Potency [2] | Potency [5] | Potency [6] | Potency [4]

CCCN1CCN(c2ccc(C(=O)NC3(C(=O)NCC#N)CCCCC3)cc2)CC1
0.558: Z-AUC ([7]; measured here: PEO4 Z-AUC)
inactive: Potency [1] | Potency [2] | Potency [5] | Potency [6] | Z-AUC [7] 0.959
0.728: Z-AUC [7, 8]

CN(c1ccccc1CNc1nc(Nc2ccc3c(c2)CC(=O)N3)ncc1C(F)(F)F)S(C)(=O)=O
inactive: Potency [1] | Potency [2] | Potency [6] | Potency [4]
active: Potency [5] 10.6 µM

CCn1cc(NC(=S)Nc2cc(Cl)ccc2OC)c(C(N)=O)n1
inactive: Potency [1] | Potency [2] | Potency [5] | Potency [6] | Potency [4]

c1ccc(-c2csc(N3CCOCC3)n2)cc1
inactive: Potency [1] | Potency [2] | Potency [6] | Potency [4]

CC(C)S(=O)(=O)NC[C@H](C)c1ccc(NC(=O)c2cc(F)cc(F)c2)cc1
inactive: Potency [1] | Potency [2] | Potency [5] | Potency [6] | Potency [4]

CC(C)(O)c1ccc2c(c1)C(O)C[C@H]1[C@](C)(C(=O)O)CCC[C@]21C (stereo partly drawn)
inactive: Potency [1] | Potency [2] | Potency [6] | Potency [4]

CCN1CCN(Cc2ccc(NC(=O)c3ccc(C)c(/C=C/c4cnc5[nH]ccc5c4OC)c3)cc2C(F)(F)F)CC1
-1.48: Z-AUC [7, 8]
inactive: Potency [1] | Potency [2] | Potency [5] | Potency [6] | Potency [4] | Z-AUC [7] -1.16
-1.42: Z-AUC ([7]; measured here: PEO4 Z-AUC)

CCN1CCN(Cc2ccc(NC(=O)c3ccc(C)c(NC(=O)c4cncc(-c5cccs5)c4)c3)cc2C(F)(F)F)CC1
-0.887: Z-AUC ([7]; measured here: PEO4 Z-AUC)
inactive: Potency [1] | Potency [2] | Potency [6] | Potency [4] | Z-AUC [7] -1.84
-1.46: Z-AUC [7, 8]

CC1(C)CC[C@]2(CO[C@@H]3O[C@H](CO)[C@@H](O)[C@H](O)[C@H]3O)[C@@H](O)C[C@]3(C)C(=CCC4[C@@]5(C)CC[C@H](O[C@@H]6O[C@H](CO[C@@H]7O[C@H](CO[C@@H]8OC[C@@H](O)[C@H](O)[C@H]8O)[C@@H](O)[C@H](O)[C@H]7O)[C@@H](O)[C@H](O)[C@H]6O)C(C)(C)C5CC[C@]43C)[C@@H]2C1 (stereo partly drawn)
inactive: Potency [1] | Potency [2] | activity change, negative = thiol reactive [5] 75.4% [at 11.5 µM] | activity, negative = inhibition [6] 0.495% [at 11.6 µM] | redox activity (% of DA3003) [4] 13.8% [at 11.5 µM]

C=C(C(=O)O)[C@@H]1CC[C@@]2(C)CC[C@H](O)[C@@]2(C(C)=O)C1
active: Potency [5] 11.9 µM
inactive: Potency [1] | Potency [2] | Potency [6] | Potency [4]

CC(C)C(CO)Nc1nc(Nc2cc(N)cc(Cl)c2)c2ncn(C(C)C)c2n1 (stereo not drawn)
inactive: Potency [1] | Potency [2] | Potency [6] | Potency [4]

CC1=C(C(=O)OCc2ccccc2)C(c2ccc(-c3ccccc3)cc2)NC(=O)N1CCCCCC(=O)O (stereo not drawn)
inactive: Potency [1] | Potency [3] | Potency [5] | Potency [6]

CC(C)c1cc(CNc2nc(Nc3cc(C4CC4)[nH]n3)cc(N3CCN(C)CC3)n2)on1
-1.91: Z-AUC [7, 8]
active: Potency [7] 0.549 µM
inactive: Potency [1] | Potency [2] | Potency [6]
-2.1: Z-AUC ([7]; measured here: PEO4 Z-AUC)

c1cc(Nc2cc(C3CC3)[nH]n2)nc(Nc2ccc3nc[nH]c3c2)n1
-2.08: Z-AUC [7, 8]
-2.23: Z-AUC ([7]; measured here: PEO4 Z-AUC)
inactive: Potency [1] | Potency [2] | Potency [6] | Potency [4] | Z-AUC [7] -1.72

CC(C)/C=C1\NC(=O)C(C(C)C)n2c1nc1c(c2=O)C=CC=CO1 (stereo not drawn)
inactive: Potency [1] | Potency [2] | Potency [6] | Potency [4]

COc1cc2c3c(cc4ccccc4c3c1O)NC2=O
inactive: Potency [1] | Potency [3] | Potency [6] | Potency [4]
active: Potency [5] 10.6 µM

O=C(O)CC1CCC(c2ccc(-c3ccc4nc(C(=O)NCc5ccc(OC(F)(F)F)cc5)cn4c3)cc2)CC1 (stereo not drawn)
inactive: Potency [1] | Potency [2] | Potency [5] | Potency [6] | Potency [4]
